Laboratory results as given in PubChem BioAssay AID1159580 (chemical genetic matrix, 2015).
Where “and” joins values, the source holds several entries; their conditions need not be identical. Equal values may be shown once. The campaign covered roughly 5,500 compounds. About 2,000 (36%) were called active. Inconclusive results (about 18%) are left out. Rule as the data show it: active = normalized growth mostly below about 0.91 (no sharp cut-off); inconclusive = no clear call, values can overlap the other calls; inactive = mostly above about 0.92. This is one part of the list.

Assay: chemical genetic growth profiling, strain panel (AID 1159580);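 also: tested at 20 µM; growth read once vehicle control cultures reached saturation at 30 °C; 1 = growth at the plate median or of vehicle wells; lower values mean less growth of the strain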
Settings: S. cerevisiae deletion strains, growth OD

Measured: normalized growth

CN(C)CCN(Cc1ccccc1)c1ccccn1
inactive: locus YAL013W, strain DEP1, hits give low values 0.988 | locus YAL021C, strain ccr4, hits give low values 1.01 | locus YAL026C, strain drs2, hits give low values 1.01 | locus YAL030W, strain snc1, hits give low values 1.02 | locus YBL061C, strain skt5, hits give low values 1.01 | locus YBR009C, strain hhf1, hits give low values 0.963 | locus YBR021W, strain FUR4, hits give low values 0.99 | locus YBR023C, strain chs3, hits give low values 1.01 | locus YBR171W, strain sec66, hits give low values 1.02 | locus YBR229C, strain ROT2, hits give low values 1.01 | locus YBR231C, strain swc5, hits give low values 1.02 | locus YBR279W, strain paf1, hits give low values 1.01 | locus YCL011C, strain gbp2, hits give low values 1 | locus YCL016C, strain dcc1, hits give low values 0.997 | locus YCL029C, strain bik1, hits give low values 0.972 | locus YCL061C, strain MRC1, hits give low values 1.03 | locus YCL069W, strain vba3, hits give low values 1.01 | locus YCR088W, strain abp1, hits give low values 0.997 | locus YDL005C, strain med2, hits give low values 1.01 | locus YDL035C, strain GPR1, hits give low values 1.01 | locus YDL040C, strain nat1, hits give low values 1.02 | locus YDL074C, strain BRE1, hits give low values 1.02 | locus YDL101C, strain DUN1, hits give low values 0.987 | locus YDL134C, strain PPH21, hits give low values 1 | locus YDL185W, strain tfp1, hits give low values 0.946 | locus YDL192W, strain arf1, hits give low values 0.98 | locus YDR001C, strain nth1, hits give low values 1.01 | locus YDR069C, strain doa4, hits give low values 1.03 | locus YDR101C, strain arx1, hits give low values 0.988 | locus YDR137W, strain rgp1, hits give low values 1.01 | locus YDR150W, strain NUM1, hits give low values 0.981 | locus YDR159W, strain sac3, hits give low values 0.981 | locus YDR162C, strain NBP2, hits give low values 0.989 | locus YDR195W, strain ref2 1.02 | locus YDR297W, strain sur2, hits give low values 1.02 | locus YDR318W, strain mcm21, hits give low values 1.01 | locus YDR334W, strain swr1, hits give low values 1.01 | locus YDR335W, strain msn5, hits give low values 1.02 | locus YDR388W, hits give low values 1 | locus YDR392W, strain spt3, hits give low values 0.999 | locus YDR502C, strain sam2, hits give low values 1.02 | locus YEL003W, strain gim4, hits give low values 1.02 | locus YEL037C, strain rad23, hits give low values 1.02 | locus YEL061C, strain CIN8 (second series), hits give low values 1.02 | locus YEL061C, strain CIN8, hits give low values 0.992 | locus YER015W, strain faa2, hits give low values 1.01 | locus YER016W, strain bim1, hits give low values 0.964 | locus YER110C, hits give low values 0.973 | locus YER111C, strain swi4, hits give low values 1.02 | locus YER155C, strain BEM2 (second series), hits give low values 1.05 | locus YER155C, strain BEM2, hits give low values 1 | locus YER167W, strain BCK2, hits give low values 0.996 | locus YFR010W, strain ubp6, hits give low values 1.03 | locus YGL078C, strain dbp3, hits give low values 0.991 | locus YGL086W, strain mad1, hits give low values 0.992 | locus YGL167C, strain pmr1, hits give low values 1.01 | locus YGL173C, strain kem1, hits give low values 1.03 | locus YGL227W, strain vid30, hits give low values 1.01 | locus YGL240W, strain doc1, hits give low values 1.04 | locus YGL248W, strain PDE1, hits give low values 1.01 | locus YGL253W, strain hxk2, hits give low values 1 | locus YGR078C, strain PAC10, hits give low values 0.988 | locus YGR135W, strain pre9, hits give low values 1.01 | locus YGR229C, strain SMI1, hits give low values 1 | locus YGR252W, strain gcn5, hits give low values 1.14 | locus YHR013C, strain ard1, hits give low values 0.984 | locus YHR027C, strain rpn1, hits give low values 1 | locus YHR030C, strain SLT2, hits give low values 0.968 and 0.97 | locus YHR079C, strain IRE1 (second series), hits give low values 0.999 | locus YHR079C, strain IRE1, hits give low values 0.953 | locus YHR094C, strain hxt1, hits give low values 0.967 | locus YHR129C, strain ARP1, hits give low values 0.994 | locus YHR142W, strain chs7, hits give low values 1.01 | locus YHR200W, strain rpn10, hits give low values 1 | locus YIL066C, strain RNR3, hits give low values 1 | locus YIL073C, strain SPO22, hits give low values 0.928 | locus YIL125W, strain kgd1, hits give low values 0.976 | locus YIR030C, strain dcg1, hits give low values 0.994 | locus YJL092W, strain hpr5, hits give low values 1.03 | locus YJL095W, strain BCK1 (second series), hits give low values 1.01 | locus YJL095W, strain BCK1, hits give low values 0.96 and 0.975 | locus YJL115W, strain asf1, hits give low values 1.02 | locus YJL129C, strain trk1, hits give low values 1.02 | locus YJL134W, strain LCB3, hits give low values 0.998 | locus YJL154C, strain vps35, hits give low values 1.01 | locus YJL164C, strain tpk1, hits give low values 1 | locus YJL166W, strain qcr8, hits give low values 1.04 | locus YJL168C, strain set2, hits give low values 0.982 | locus YJL187C, strain SWE1 (second series), hits give low values 0.985 | locus YJR043C, strain POL32, hits give low values 1.01 | locus YJR066W, strain TOR1, hits give low values 0.947
